Source: PubChem
E coli growth-1: blocks Escherichia coli growth. OD600, 23 h; stronger effect = lower value. OD600 absorbance (no concentration beside the values). hit rate 0.21% among 330,000. AID 1053175;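 active = OD600 absorbance below the run mean of sample wells minus 3.6 SD, in any replicate, cut at about 0.56 in these data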
Tat transport: E. coli Tat transport inhibition. E. coli MC4100 TorA-mCherry Tat export, fluorescence. inhibition, % at 10 µM. hit rate 0.036% among 340,000;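 active = mean replicate inhibition at least 50% and at least half of replicates individually reaching 50%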;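 note: exported cargo escapes ClpAP degradation while cytoplasmic cargo is degraded and loses fluorescence; 0% = median of neutral control wells and 100% = median of NaSCN control wells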
E coli growth-2: bacterial growth inhibition, counter-screen for AddAB inhibitors; AID 449728; hit rate 0.27% among 330,000; E. coli V3065 growth, OD600 absorbance, 18 h; inhibition, % at 11.9 µM;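 active = inhibition above the campaign's mean inhibition across all tested compounds plus 3 SD, cut at about 9.9% in these data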;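 note: uninfected addAB+ strain grown without phage in ampicillin broth; 0% = DMSO wells and 100% = ciprofloxacin 0.95 µg/ml wells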
phage Ecoli inh: E. coli growth loss with phage present. growth absorbance. inhibition, % at 11.9 µM. hit rate 0.26% among 360,000; in the data active = inhibition above about 11%
AddAB inh: less growth of phage-infected E. coli with AddAB. E. coli expressing H. pylori AddAB, absorbance growth. hit rate 0.29% among 330,000. inhibition, % at 11.9 µM; in the data active = inhibition above about 12%;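 note: 0% = vehicle wells of infected cells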
AddAB confirm: growth loss of T4-infected E. coli expressing H. pylori AddAB, confirmed; shares compounds with AddAB inh; E. coli V3065 expressing H. pylori AddAB, T4 phage, OD; T4 phage with gene 2 nonsense mutations; inhibition, % at 11.9 µM; hit rate 64% among 880; AID 488942;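 active = mean inhibition above a set limit taken from the earlier primary screen, cut at about 13% in these data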;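 note: higher means less bacterial growth since AddAB block lets phage replicate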
RecBCD counter: counter-screen: growth loss of RecBCD+ E. coli with mutant T4 phage; shares compounds with AddAB inh; E. coli V66 + mutant T4 phage, OD growth; inhibition, % at 11.9 µM; hit rate 73% among 880; AID 488955;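 active = mean inhibition above the mean of solvent-only control wells plus 3 SD, cut at about 4% in these data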;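 note: optical density read after an 18 h incubation at 37 °C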
Bact viability: reduces bacterial viability, AddAB inhibitor counter-screen | hit rate 35% among 880 | inhibition, % at 11.9 µM | AID 488956 | shares compounds with AddAB inh | absorbance (AddAB counterscreen); in the data active = inhibition above about 25%
* hit, by the source's call; · = not tested or not shown. In the library only some 0.5% were active in any assay of this set; here they are far more common.

SMILES	E coli growth-1	Tat transport	E coli growth-2	phage Ecoli inh	AddAB inh	AddAB confirm	RecBCD counter	Bact viability
O=C1NCCCc2c1oc1ccc(O)cc21	0.71	5	98*	2	100*	-6	-1	-2
CCCCCNC(=O)c1cn(CC)c2cc(N3CCN(C)CC3)c(F)cc2c1=O	0.047*	4	90*	7	92*	100*	12*	96*
COc1ccc(/C=N/NC(=S)SC)cc1OC	·	-1	13*	8	18*	44*	12*	30*
COc1cc(NS(=O)(=O)c2ccc(NC=CC(=O)c3ccc(OC)c(OC)c3)cc2)nc(OC)n1	0.68	·	·	·	·	·	·	·
O=C1NC(Cc2ccccc2)C(=O)N2C1C[C@]1(Br)c3ccccc3N(S(=O)(=O)c3ccc(F)cc3)C21 (stereo partly drawn)	0.66	·	·	·	·	·	·	·
O=C(Nc1ccc([N+](=O)[O-])cc1)c1cccc(S(=O)(=O)Nc2cccnc2)c1	·	-7	-1	3	1	·	·	·
Cc1nc2sc(C(c3ccco3)N3CCN(C(c4ccccc4)c4ccccc4)CC3)c(O)n2n1 (stereo not drawn)	0.81	12	22*	2	37*	5	3	2
CCn1cc(C(=O)O)c(=O)c2cc(F)c(N3CCN(S(=O)(=O)c4ccc5c(c4)OCCO5)CC3)cc21	0.083*	-6	48*	7	94*	101*	13*	99*
NC(=O)c1ccccc1NC=CC(=O)c1cccs1	0.7	·	·	·	·	·	·	·
C=CCOC(=O)C(=Cc1cccc2ccccc12)NC(=O)c1ccccc1	0.69	·	·	·	·	·	·	·
O=C(Nc1ccccc1O)c1ccccc1O	0.48*	2	13*	9	24*	5	8.2*	-1
COc1ccc(CNC(=O)C2CCN(S(=O)(=O)c3cccc4cccnc34)CC2)cc1	0.69	3	2	3	14*	-6	0	-3
C[C@@]12C(=O)N(Cc3ccc(F)cc3)CC(=O)N1C1c3cc(Cl)ccc3OCC1C2c1ccccc1 (stereo partly drawn)	0.71	·	·	·	·	·	·	·
O=C(COc1ccc(Cl)cc1[N+](=O)[O-])NC1CCCCC1	0.72	3	20*	3	35*	-3	2	-3
Cc1nc2ccc(N)cc2c(=O)n1Cc1ccc(Cl)cc1	0.69	15	-1	4	2	·	·	·
O=C(CSc1ncccn1)NC(=O)Nc1ccc2c(c1)OCCO2	0.56	-4	9	7	12*	8	6.4*	5
CCN(CC)CCNC(=O)c1cn(CC)c2cc(N3CCN(C(=O)c4ccco4)CC3)c(F)cc2c1=O	0.074*	13	65*	8	68*	98*	6.6*	89*
Cc1ccc(C(NC(=O)C(C)C)c2cc([N+](=O)[O-])c3cccnc3c2O)cc1 (stereo not drawn)	0.66	-8	1	3	6	·	·	·
COc1ccc2c(CC(=O)OCC(=O)Nc3cccc(S(N)(=O)=O)c3)coc2c1	0.71	-4	96*	1	97*	-1	1	-4
O=S(=O)(Nc1ncccn1)c1ccccc1	0.64	-6	-1	3	0	·	·	·
O=C(Cn1cc(C(=O)c2ccco2)c2ccccc21)Nc1ccccc1F	0.66	-5	11*	10	13*	11	11*	11
COc1ccc(-c2nnc3ccc(SCC(=O)N4CCCCC4)nn23)cc1OC	0.74	2	48*	2	97*	-2	-2	-4
COc1ccc(CCNC(=O)c2ccc(CN3CCC(Cc4ccccc4)CC3)cc2)cc1OC	0.68	-4	4	4	14*	3	3	2
O=C(N/N=C\c1ccc2c(c1)OCO2)c1ccc(Cn2cc(Br)c([N+](=O)[O-])n2)o1	·	-5	20*	2	23*	6	0	2
NCCCCC1CNC(=S)N1CC1(c2ccccc2)CC1 (stereo not drawn)	0.71	·	·	·	·	·	·	·
SMILES	E coli growth-1	Tat transport	E coli growth-2	phage Ecoli inh	AddAB inh	AddAB confirm	RecBCD counter	Bact viability
Cc1nnc(SCC(=O)NCc2ccc3c(c2)OCO3)s1	0.68	-14	44*	1	19*	-6	0	-4
COc1ccc(NC(=O)CSc2nnc(Cc3cccn3C)n2-c2ccc(OC)cc2)cc1	0.72	4	0	2	3	·	·	·
Cc1cc(C(=O)N/N=C/c2ccc([N+](=O)[O-])o2)c(C)o1	·	-12	9	6	13*	98*	7.9*	17
Cc1ccc(NC(=O)CSc2n[nH]c(C)c2[N+](=O)[O-])cc1	0.68	-3	7	9	14*	2	4.7*	2
CC(=O)Nc1cccc(C(=O)NCCc2ccco2)c1	0.66	-22	12*	8	12*	7	10*	8
Cc1ccc(S(=O)(=O)Nc2nccs2)cc1[N+](=O)[O-]	0.66	-4	1	3	3	·	·	·
O=C(/C=C/c1ccccc1Cl)c1ccccc(=O)c1O	0.66	-3	9	3	15*	8	8.3*	5
CCCCN1C(=S)NCC1Cc1ccccc1 (stereo not drawn)	0.69	·	·	·	·	·	·	·
CC(=O)Oc1cc(O)c2c(=O)c(OC(C)=O)c(-c3ccc(OC(C)=O)c(OC(C)=O)c3)oc2c1	0.62	14	9	·	16*	14*	4.2*	9
CCOC(=O)C=CC1Cc2ccccc2CO1 (stereo not drawn)	0.71	·	·	·	·	·	·	·
CCc1ccc(NC(=O)NNC(=O)c2cc3ccccc3cc2O)cc1	0.7	-16	7	7	5	·	·	·
Cc1ccc(C(=O)Nc2nnc(-c3ccco3)o2)cc1C	0.64	-3	-3	-4	10	·	·	·
C(C#CCCCCCCCCC[n+]1ccccc1)#CCCCCCCCCC[n+]1ccccc1	0.064*	82*	102*	·	101*	100*	100*	101*
O=C(/C=C1\C(=O)Nc2ccccc21)/C=C1\C(=O)Nc2ccccc21	0.51*	2	·	-1	·	·	·	·
O=C1C(Nc2ccccc2)=C/C(=N/S(=O)(=O)c2cccs2)c2ccccc21	·	13	3	·	17*	1	4.7*	-4
